Screening results as filed in PubChem.
BJeLR viability: BJeLR cell viability loss. BJeLR (HRASV12) viability, CellTiter-Glo ATP luminescence, 48 h. inhibition, % (concentration not given with the values). 300,000 compounds, 0.17% hits. AID 1554; in the data active = inhibition above about 50%; inconclusive = no clear call, values can overlap the other calls
Vc quorum ag: inducers of Vibrio cholerae quorum light production without autoinducers | V. cholerae BH1578 lux reporter, luminescence, 6 h | activation, % at 18.7 µM | 350,000 compounds, 0.16% hits | AID 588436; in the data active = activation mostly above about 9.7%, no sharp cut-off; inconclusive = no clear call, values can overlap the other calls; inactive = mostly below about 3.7%
BoNT A protease: blocks Botulinum neurotoxin A light chain protease | inhibition, % at 10 µM | multiplex microsphere protease substrate cleavage, flow cytometry | 360,000 compounds, 0.17% hits; note: plate controls were buffer without enzyme for full effect and enzyme alone for no effect
Bead autofluor: counter-screen for toxin protease inhibitors: compound fluorescence. 360,000 compounds, 3.1% hits. compound autofluorescence counterscreen, microsphere flow cytometry; active compounds read high. fluorescence intensity (concentration not given with the values). AID 624483; in the data active = fluorescence intensity above about 16000; inconclusive = no clear call, values can overlap the other calls
BoNT F protease: inhibitors of Botulinum neurotoxin F light chain protease; Multiplex microsphere protease cleavage assay, flow cytometry; inhibition, % at 10 µM; 360,000 compounds, 0.22% hits; AID 588497; in the data active = inhibition above about 35%, passing the limit was not always enough; inconclusive = no clear call, values can overlap the other calls; note: plate controls were buffer without enzyme for full effect and enzyme alone for no effect
Anthrax LF prot: inhibitors of Bacillus anthracis lethal factor protease. P15917. multiplex microsphere protease cleavage assay, LF. inhibition, % at 10 µM. 360,000 compounds, 0.12% hits. AID 588501; note: plate controls were buffer without enzyme for full effect and enzyme alone for no effect
Target sequence (P15917 whole entry, looked up): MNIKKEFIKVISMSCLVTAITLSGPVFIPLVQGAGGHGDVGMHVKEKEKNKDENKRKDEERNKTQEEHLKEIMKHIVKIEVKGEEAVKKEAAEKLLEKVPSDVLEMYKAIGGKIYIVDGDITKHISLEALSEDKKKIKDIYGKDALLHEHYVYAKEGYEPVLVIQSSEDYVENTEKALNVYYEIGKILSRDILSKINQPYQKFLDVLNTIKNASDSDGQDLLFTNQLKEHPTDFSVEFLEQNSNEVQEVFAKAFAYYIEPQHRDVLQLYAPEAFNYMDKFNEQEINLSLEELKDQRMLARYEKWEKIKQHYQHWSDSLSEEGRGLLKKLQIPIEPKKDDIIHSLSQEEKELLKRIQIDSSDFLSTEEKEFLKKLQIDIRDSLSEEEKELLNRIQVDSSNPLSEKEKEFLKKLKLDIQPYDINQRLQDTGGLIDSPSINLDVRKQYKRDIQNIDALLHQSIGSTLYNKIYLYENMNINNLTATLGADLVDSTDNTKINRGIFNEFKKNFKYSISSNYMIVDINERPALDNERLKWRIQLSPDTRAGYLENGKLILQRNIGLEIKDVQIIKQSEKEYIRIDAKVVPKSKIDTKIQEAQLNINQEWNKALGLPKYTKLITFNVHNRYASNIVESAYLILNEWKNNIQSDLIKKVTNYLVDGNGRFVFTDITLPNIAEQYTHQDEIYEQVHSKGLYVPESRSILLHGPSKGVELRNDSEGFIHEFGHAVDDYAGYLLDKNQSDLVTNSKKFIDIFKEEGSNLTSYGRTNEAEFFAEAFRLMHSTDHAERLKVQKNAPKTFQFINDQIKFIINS
An asterisk follows results filed as active. In the library only some 3.7% were active in any assay of this set; here they are far more common. Cut-off read from the data, not from the text of the source, unless noted: active = inhibition above about 30%; inconclusive = no clear call, values can overlap the other calls; inactive = below that.

Results for Cc1ccnc(SCC(=O)N2CCN(c3cccc(Cl)c3)CC2)n1 ?
BJeLR viability: -5; Vc quorum ag: -1; BoNT A protease: 0; Bead autofluor: 9779; BoNT F protease: 3; Anthrax LF prot: -6

What do the screens show for `Cn1c2ccc(Cl)cc2c2nc3ccccc3nc21`?
BJeLR viability: 8; Vc quorum ag: 0; BoNT A protease: 40*; Bead autofluor: 4173; BoNT F protease: 18; Anthrax LF prot: 25

Results for N#C/C(=C/c1ccc(N2CCCCC2)o1)C(=O)Nc1ccc(Cl)cc1 ?
BJeLR viability: 6; Vc quorum ag: inactive; BoNT A protease: -1; Bead autofluor: 17947*; BoNT F protease: 36*; Anthrax LF prot: -1

How did Cc1nc2ccccc2n1CC(=O)NCc1ccccc1 do in these assays?
BJeLR viability: 12; Vc quorum ag: 0; BoNT A protease: 1; Bead autofluor: 22747*; BoNT F protease: 4; Anthrax LF prot: 0

What do the screens show for `CCOC(=O)C1(C)CCCN(C(=O)c2ccc(OC)cc2)C1` (stereo not given)?
Vc quorum ag: inactive; BoNT A protease: 0; Bead autofluor: 3813; BoNT F protease: -2; Anthrax LF prot: -6

How did CCNC(=O)C1CCCN(Cc2cc(C(F)(F)F)ccc2Cl)CC1 (stereo not given) do in these assays?
Vc quorum ag: -1; BoNT A protease: -1; Bead autofluor: 4208; BoNT F protease: -3; Anthrax LF prot: -4

Results for Cc1c(Cl)cccc1NC(=O)C1CCN(c2cnccn2)CC1 ?
BJeLR viability: -7; Vc quorum ag: 2; BoNT A protease: 5; Bead autofluor: 3981; BoNT F protease: 9; Anthrax LF prot: 9

What do the screens show for `Cc1cc(=O)[nH]c(SCCCOc2ccc(F)cc2)n1`?
BJeLR viability: 5; Vc quorum ag: 0; BoNT A protease: 0; Bead autofluor: 23808*; BoNT F protease: -1; Anthrax LF prot: 1

Results for COc1ccc(S(=O)(=O)Nc2cccc(C)c2C)c2cccnc12 ?
BJeLR viability: 5; Vc quorum ag: -1; BoNT A protease: -1; Bead autofluor: 3427; BoNT F protease: 9; Anthrax LF prot: -2

What do the screens show for `Cc1onc(C(=O)N2CCN(C(c3ccccc3)c3ccccc3)CC2)c1[N+](=O)[O-]`?
BJeLR viability: 75*; Vc quorum ag: 0; BoNT A protease: 0; Bead autofluor: 6164; BoNT F protease: -5; Anthrax LF prot: -13

How did C=C1C(=O)N(C)CCC1C(CC)C(=O)OC (stereo not given) do in these assays?
Vc quorum ag: inactive; BoNT A protease: 0; Bead autofluor: 3849; BoNT F protease: -5; Anthrax LF prot: -10

Results for O=S(=O)(c1cc(Cl)ccc1Cl)N1CCNCC1 ?
BJeLR viability: -4; Vc quorum ag: inactive; BoNT A protease: -5; Bead autofluor: 20984*; BoNT F protease: -11; Anthrax LF prot: -2

Results for CCCNC(=O)CS(=O)(=O)Cc1nc(-c2cccc(OC)c2)oc1C ?
BJeLR viability: 2; Vc quorum ag: -1; BoNT A protease: 1; Bead autofluor: 4504; BoNT F protease: 1; Anthrax LF prot: -1

How did O=C(Nc1ccc(Cl)cc1)N[C@@H]1c2c(ccc3ccccc23)OC[C@@H]1CO do in these assays?
BJeLR viability: -17; Vc quorum ag: inactive; BoNT A protease: -3; Bead autofluor: 23698*; BoNT F protease: -2; Anthrax LF prot: -3

What do the screens show for `CC[C@@]1(O)C(=O)OCc2c1cc1n(c2=O)Cc2cc3ccccc3nc2-1`?
BJeLR viability: 91*

How did Cc1cnc(NC(=O)C2CCCO2)s1 (stereo not given) do in these assays?
BJeLR viability: 3; Vc quorum ag: -3; BoNT A protease: inconclusive; Bead autofluor: 16597*; BoNT F protease: -2; Anthrax LF prot: -2

Results for Nc1nc(SCc2ccc(Cl)cc2Cl)n[nH]1 ?
BJeLR viability: -15; Vc quorum ag: 0; BoNT A protease: 0; Bead autofluor: 2459; BoNT F protease: -10; Anthrax LF prot: -3

What do the screens show for `c1csc(-c2nnc(-c3ccc(N4CCOCC4)cc3)o2)c1`?
BJeLR viability: 0; Vc quorum ag: -6; BoNT A protease: 1; Bead autofluor: 20353*; BoNT F protease: 2; Anthrax LF prot: -2

How did COc1ccc(NC(=O)C(=O)NCc2ccncc2)c(OC)c1 do in these assays?
BJeLR viability: -4; Vc quorum ag: -1; BoNT A protease: -1; Bead autofluor: 5011; BoNT F protease: -3; Anthrax LF prot: -3

Results for Cc1cc(C)c2c(c1)/C(=C/C(=O)c1ccc(Br)s1)C(=O)N2 ?
BJeLR viability: -6; Vc quorum ag: inactive; BoNT A protease: inconclusive; Bead autofluor: 21983*; BoNT F protease: -8; Anthrax LF prot: -5

Results for Clc1ccccc1-c1cnc2sc(NCc3ccc4c(c3)OCO4)nn12 ?
Vc quorum ag: 0; BoNT A protease: 0; Bead autofluor: 3853; BoNT F protease: 0; Anthrax LF prot: 0

What do the screens show for `O=C(c1ccc(F)cc1)C(C(=O)N1CCCCC1)n1ccccc1=O` (stereo not given)?
BJeLR viability: -1; Vc quorum ag: 1; BoNT A protease: 0; Bead autofluor: 3321; BoNT F protease: -3; Anthrax LF prot: 2

What do the screens show for `COCCNC(=O)COc1cc(=O)n(C)c2ccccc12`?
BJeLR viability: 13; Vc quorum ag: inactive; BoNT A protease: 0; Bead autofluor: 16570*; BoNT F protease: -4; Anthrax LF prot: -1

What do the screens show for `CCOC1=C2[C@@H](CN(S(=O)(=O)c3ccc(C)cc3)[C@H]2c2ccccc2Cl)[C@H]2C(=O)N(Cc3ccccc3)C(=O)[C@H]2C1`?
BoNT A protease: 0; Bead autofluor: 5264; BoNT F protease: -3; Anthrax LF prot: -7

What do the screens show for `Cc1ccc(S(=O)(=O)c2nc(C(C)(C)C)oc2N2CCOCC2)cc1`?
BJeLR viability: 5; Vc quorum ag: inactive; BoNT A protease: 0; Bead autofluor: 16379*; BoNT F protease: -2; Anthrax LF prot: 1

What do the screens show for `COc1ccc(-n2c(/C=C/c3ccc(O)c(OC)c3)nc3ccccc3c2=O)cc1`?
BJeLR viability: -7; Vc quorum ag: inactive; BoNT A protease: 2; Bead autofluor: 2862; BoNT F protease: 36*; Anthrax LF prot: -1

What do the screens show for `CCN(C(=O)c1ccc(NC(C)=O)cc1)c1ccccc1`?
BJeLR viability: 7; Vc quorum ag: inactive; BoNT A protease: 4; Bead autofluor: 21341*; BoNT F protease: 3; Anthrax LF prot: 0

Results for O=C(c1ccc(S(=O)(=O)N2CCC(c3nc4ccccc4s3)CC2)cc1)N1CCOCC1 ?
BJeLR viability: 1; Vc quorum ag: 1; BoNT A protease: -4; Bead autofluor: 23501*; BoNT F protease: -2; Anthrax LF prot: 1

What do the screens show for `CCN(CC)C(=O)CSc1nnc(-c2ccco2)n1N`?
BJeLR viability: 4; Vc quorum ag: inactive; BoNT A protease: 8; Bead autofluor: 17289*; BoNT F protease: 9; Anthrax LF prot: -10
